# Many of the other results were omitted from the sample, so hits are more common in it than they were.
# Tgondii IFNg: blocks Toxoplasma gondii growth in the presence of IFN-gamma. Toxoplasma gondii growth in IFN-gamma-treated host cells; stronger effect = lower value. activity change, negative = inhibition, % (no concentration beside the values). 69,000 tested, 3.8% active. AID 1259416; in the data active = activity change below about -70%, passing the limit was not always enough;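 also: host cells are HeLa cells infected with Toxoplasma gondii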
# * hit, by the source's call; i = inactive.
SMILES,Tgondii IFNg
COc1ccc(CNC(=O)CC2N=C3c4ccccc4N=C(SCc4ccc(C)cc4C)N3C2=O)cc1 (configuration not stated),3.4
OC(CNCCNc1ncccc1C(F)(F)F)Cn1ccc2ccccc21 (configuration not stated),-82.2*
Cc1cc(C)cc(C(=O)N2CCc3c(CNc4ncccn4)nn(C)c3C2)c1,12.6
Cc1occc1C(=O)N1C[C@H](Oc2ncccc2F)[C@@H]2OCCC[C@@H]21,-0.8
COc1ccc(-c2cn(CC3CCS(=O)(=O)C3)nn2)cc1OC (configuration not stated),12.9
Cc1ccc(CC(=O)N2CCC3C2CC(=O)N3c2cccnc2)cc1 (configuration not stated),-63.3
Cc1nc(-c2cccnc2)nc(N2CCCN(c3ccc(C(F)(F)F)cn3)CC2)c1Cl,-97.9*
N#Cc1c(-c2ccccc2)cc(-c2ccccc2)nc1SCc1nnc(-c2ccccc2)o1,-100.5*
CSc1ccc(CNC(=O)c2c(C)noc2C)s1,-33.3
Cc1nc(CCNC(=O)[C@H]2CCCN2S(=O)(=O)c2cnn(C(F)F)c2C)cs1,0.1
Cc1ccc2nc(CN(C)C(=O)CCC(=O)NC3CCCCCC3)[nH]c2c1,77.7
COc1cccc(CC(=O)NC(Cc2ccccc2)c2nn(CC(C)C)c3ncccc23)c1 (configuration not stated),-40.2
Cn1cc(CCC(=O)NCC(C)(C)N2CCCCC2)c2ccccc21,7.6
CC(Cc1cnccn1)n1cc(-c2ccnc3ccccc23)nn1 (configuration not stated),-10.6
CCn1ccnc1CNc1ccnc(SC)n1,0.5
COc1ccc(-c2nc3c(s2)CN(S(=O)(=O)c2ccc(NC(C)=O)cc2)CC3)cc1,-25.9
CNC(=O)c1cc(=O)n(CC(=O)Nc2ccc(Br)cc2)c2ccccc12,1.9
Cc1cccc(CN2CCOCC3(CCN(c4ccccn4)C3)C2)n1 (configuration not stated),-42.8
O=C(Nc1cccc2ccccc12)NC1CCCCC1,-93.1*
CO[C@H]1CN(C)C(=O)c2cc(NC(=O)C3CCCCC3)ccc2OC[C@@H](C)N(Cc2cccnc2)C[C@H]1C,69.4
O=C(Nc1sc(NC(=O)c2cccs2)nc1-c1cccs1)c1ccccc1,2.3
CCCCCN=c1ccn(Cc2ccccc2)c2ccccc12,-0.3
Cc1nc(CCC(=O)N2CCCC3(C2)C(=O)Nc2ccccc23)n[nH]1 (configuration not stated),-58.4
Cc1cccc(NC(=O)Nc2ccc(C)c(Cl)c2)n1,-31.0
CN1CC(=O)N(c2ccsc2)CC12CCN(C(=O)Nc1ccccc1F)C2 (configuration not stated),-101.2*
SMILES,Tgondii IFNg
C[C@@H]1CCCCO[C@@H](CN(C)Cc2ccncc2)[C@@H](C)CN([C@H](C)CO)C(=O)c2cc(NS(=O)(=O)c3ccc(Cl)cc3)ccc2O1,132.0
COC(=O)[C@H]1[C@H]2C[C@@H]3c4[nH]c5ccccc5c4CCN3C[C@H]2C[C@@H](OC(=O)c2cc(OC)c(OC)c(OC)c2)[C@@H]1OC,-13.4
COc1ccccc1N1CCN(C(=O)Nc2ccc(F)cc2)CC1,-21.9
Cc1ccc(S(=O)(=O)N2[C@@H]3CNC[C@H]2C3c2ccc(/C=C/c3ccccc3)cc2)cc1 (some centres not stated),-43.9
Cn1nc(CC2CCN(C(=O)c3cnco3)CC2)n(-c2ccccc2)c1=O,-21.2
COCCC(=O)c1cc2c(c3ccccc3n2C(C)C)n1-c1ncccn1,-24.6
CN(C)CC1(O)CCCN(Cc2ccccc2OCC(=O)O)CC1 (configuration not stated),-12.7
O=c1[nH]nc2c(-c3ccccc3)c(-c3ccccc3)c(-c3ccccc3)nn12,-106.5*
COc1cccc(NC(=O)CN2CCC3(CC2)N=C(c2ccc(F)cc2)C(=O)N3)c1,53.4
CCc1nc(OCC(=O)Nc2cc(C)cc(C)c2)c2ccccc2n1,-5.5
COc1ccc(CN2C[C@@H]3CCN(C(=O)c4ccno4)CC[C@H]3S2(=O)=O)cc1,-6.1
COCCN(C(=O)c1ccc(C)c(NC(=O)C2CC2)c1)C(C)C,-11.9
CCS(=O)(=O)N1C[C@@H]2[C@H](C1)c1ccccc1[C@@H]2N1CCOCC1,4.7
O=C(c1ccc2c(c1)OCO2)N1Cc2cnn(CCO)c2C1,3.9
CC[C@@H]1C(=O)N(C)c2cnc(Nc3ccc(C(=O)NC4CCC(N5CCN(CC6CC6)CC5)CC4)cc3OC)nc2N1C(C)C (some centres not stated),-68.3
O=C(C1CCOCC1)N1CC[C@@H](O)[C@@H]1Cc1ccncc1,-48.2
C=CCOc1ccc(CNc2ccc3[nH]c(=O)[nH]c3c2)cc1OC,-8.6
COc1cccc(C2CC(c3ccccc3O)=NC3(CCN(C(C)=O)CC3)N2)c1O (configuration not stated),207.0
NS(=O)(=O)c1ccc(NC(=O)Nc2ccc(F)cc2)cc1,25.4
Cc1cc(-c2cnc(N3CCCC3)nc2C2CCN(C(=O)c3n[nH]c4c3CCC4)CC2)on1,-82.3*
CCOc1cccc(C2c3[nH]c4ccccc4c3CCN2C(=O)Cc2cccs2)c1 (configuration not stated),i
Cc1cc(C(=O)Nc2cc(-c3ccc(F)cc3)nn2C)nc(N2CCOCC2)n1,5.6
COc1cccc(-c2ccc3c(c2)O[C@H](CN(C)Cc2cccnc2)[C@@H](C)CN([C@H](C)CO)S3(=O)=O)c1,-97.2*
FC(F)(F)c1cc(Oc2ccccc2)ncc1-c1nnc(-c2ccccc2Cl)o1,-58.9
CS(=O)(=O)N1CC(C(=O)NCc2ccccc2N2CCCC2)Oc2ccccc21 (configuration not stated),5.4
SMILES,Tgondii IFNg
CO[C@@H]1CN(C)C(=O)c2cc(NC(=O)Nc3c(C)noc3C)ccc2OC[C@H](C)NC[C@@H]1C,-75.5*
CN(C)CCOCc1nn(C)c2c1CN(C(=O)c1ccc[nH]1)CC2,26.5
C=C1CC[C@H](O)C/C1=C/C=C1\CCC[C@]2(C)[C@@H]([C@H](C)CCCC(C)C)CC[C@@H]12,-74.7*
COCCN1CCC2(CCCN(C(=O)c3cc(C)[nH]n3)CC2)C1=O (configuration not stated),33.7
COc1ccc(-c2nc3c(s2)CN(S(=O)(=O)c2ccc(C)cc2)CC3)cc1OC,-87.1*
Fc1cnc(N2CCO[C@@H]3[C@H]2CC[C@H]3OCc2ccccn2)nc1,1.4
C[C@]12CC[C@@H]3c4ccc(O)cc4CC[C@H]3[C@@H]1CC[C@@H]2OC(=O)CCC(=O)O,1.5
Cc1cccc(NC(=O)C(=O)NCCc2csc(-c3ccc(F)cc3)n2)c1,-37.7
COc1ccc(-c2ccc([C@H]3[C@H](C#N)N(C(=O)NC(C)C)[C@H]3CO)cc2)cc1,-54.8
Clc1nc2ccccc2c2[nH]c3ccccc3c12,-95.2*
CO[C@H]1CN(C)C(=O)c2cc(NC(=O)c3ccc(Oc4ccccc4)cc3)ccc2OC[C@H](C)NC[C@@H]1C,-91.9*
Cc1nn(C(F)F)c(C)c1S(=O)(=O)N1CCN(c2nccs2)CC1,28.9
CCN1CCCC1CNC(=O)c1ccc2c(c1)[nH]c(=O)n2Cc1ccc(OC)cc1 (configuration not stated),-30.4
CC(O)C(Nc1ccccc1CC(=O)OC(C)(C)C)C(=O)O (configuration not stated),-35.2
COc1cc(N2CC[C@H]3[C@@H]2CCN3C(=O)c2cccnc2)ncn1,22.5
COc1ccc(CN(C)C[C@@H]2OCCCC[C@H](C)Oc3ccc(NC(=O)C4CCCCC4)cc3C(=O)N([C@@H](C)CO)C[C@@H]2C)cc1,92.9
Cc1nccn1CC1(O)CCN(C(=O)c2cc3c(s2)CCCC3)CC1,-33.6
O=C(CC1COCCN1)NCc1ccc2c(c1)OCO2 (configuration not stated),6.4
C#C[C@]1(O)CC[C@H]2[C@@H]3CCc4cc(OC)ccc4[C@H]3CC[C@@]21C,-6.4
N#C[C@H]1[C@@H](c2ccccc2-c2cccc(F)c2)[C@@H](CO)N1C(=O)C1CC1,19.5
COc1cccc(NC2COC3(CCN(S(=O)(=O)c4ccc(C#N)cc4)CC3)C2)c1 (configuration not stated),-1.6
Cc1nc2nc(CC(=O)Nc3nc4c(s3)CCCCCC4)[nH]n2c(=O)c1C,-39.0
Nc1nc2c(c(C(F)(F)F)n1)CCCC2,-16.1
